# Legend:
# Test in all cases: DAPPL (digital affinity profiling via proximity ligation, sequencing); 10 mM Tris-HCl pH 7.5, 50 mM NaCl, 1 mM DTT, 4% glycerol, room temperature, 30 min; GST-TFs on glutathione beads, 16-mer random dsDNA library, 0.1% formaldehyde crosslink after washing; high values mean tight binding
# Details in all cases: protein: recombinant; tags: N-terminal GST; dsDNA, one strand shown
# [1] = biological target: T1, ELK4 (Homo sapiens, UniProt P28324-2 1-405)
# T1 sequence: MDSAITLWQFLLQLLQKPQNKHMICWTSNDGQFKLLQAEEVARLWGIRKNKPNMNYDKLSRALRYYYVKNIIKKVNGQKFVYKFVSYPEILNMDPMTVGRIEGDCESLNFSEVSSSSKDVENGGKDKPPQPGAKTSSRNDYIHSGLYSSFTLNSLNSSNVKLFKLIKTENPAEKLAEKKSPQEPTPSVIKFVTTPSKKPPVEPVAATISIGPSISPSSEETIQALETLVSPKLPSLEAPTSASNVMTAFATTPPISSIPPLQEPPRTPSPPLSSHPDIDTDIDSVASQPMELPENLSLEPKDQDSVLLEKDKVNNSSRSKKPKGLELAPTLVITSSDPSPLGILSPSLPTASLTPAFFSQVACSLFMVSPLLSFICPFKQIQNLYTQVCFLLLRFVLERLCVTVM
# Summary of the method: (§1)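 Sequencing on an Illumina NextSeq500 followed washing, crosslinking with 0.1% formaldehyde, proximity ligation (BsaI/T4 ligase, 1 h, 37 °C) and PCR amplification of pools that had been incubated for 30 min at room temperature with 200 nmole of a random double-stranded 16-mer DNA library in Tris/NaCl/DTT/glycerol buffer. Each pool held DNA-barcoded human transcription factors, expressed in yeast as GST fusions and captured on glutathione beads, plus a tag-only sample. Binding signal is a hexamer's read frequency for a factor divided by its frequency in the tag-only sample.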
# [2] = biological target: T2, ETV2 (Homo sapiens, UniProt O00321 1-342)
# T2 sequence: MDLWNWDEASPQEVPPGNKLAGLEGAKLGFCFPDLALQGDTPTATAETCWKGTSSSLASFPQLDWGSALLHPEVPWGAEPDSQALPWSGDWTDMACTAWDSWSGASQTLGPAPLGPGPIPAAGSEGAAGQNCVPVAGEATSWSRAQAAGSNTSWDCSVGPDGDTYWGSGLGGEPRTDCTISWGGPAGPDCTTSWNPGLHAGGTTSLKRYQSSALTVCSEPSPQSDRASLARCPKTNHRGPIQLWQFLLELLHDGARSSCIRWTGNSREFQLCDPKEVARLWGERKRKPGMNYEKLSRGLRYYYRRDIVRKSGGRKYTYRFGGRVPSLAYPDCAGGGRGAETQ
# Summary of the method: as §1
# [3] = biological target: T3, ELF3 (Homo sapiens, UniProt P78545 1-371)
# T3 sequence: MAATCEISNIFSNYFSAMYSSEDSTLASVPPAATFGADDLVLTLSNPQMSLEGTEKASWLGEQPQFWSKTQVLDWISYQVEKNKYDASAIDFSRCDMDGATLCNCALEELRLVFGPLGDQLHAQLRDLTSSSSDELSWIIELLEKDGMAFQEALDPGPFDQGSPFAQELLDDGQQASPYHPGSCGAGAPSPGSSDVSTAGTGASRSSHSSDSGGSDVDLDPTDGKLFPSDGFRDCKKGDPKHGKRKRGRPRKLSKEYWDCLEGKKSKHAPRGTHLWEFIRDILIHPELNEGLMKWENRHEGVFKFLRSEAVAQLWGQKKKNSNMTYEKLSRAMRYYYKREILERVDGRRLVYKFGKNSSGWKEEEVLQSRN
# Summary of the method: as §1
# [4] = biological target: ETV1 (Homo sapiens, UniProt P50549 1-477)
# Chain of ETV1 (P50549 whole entry): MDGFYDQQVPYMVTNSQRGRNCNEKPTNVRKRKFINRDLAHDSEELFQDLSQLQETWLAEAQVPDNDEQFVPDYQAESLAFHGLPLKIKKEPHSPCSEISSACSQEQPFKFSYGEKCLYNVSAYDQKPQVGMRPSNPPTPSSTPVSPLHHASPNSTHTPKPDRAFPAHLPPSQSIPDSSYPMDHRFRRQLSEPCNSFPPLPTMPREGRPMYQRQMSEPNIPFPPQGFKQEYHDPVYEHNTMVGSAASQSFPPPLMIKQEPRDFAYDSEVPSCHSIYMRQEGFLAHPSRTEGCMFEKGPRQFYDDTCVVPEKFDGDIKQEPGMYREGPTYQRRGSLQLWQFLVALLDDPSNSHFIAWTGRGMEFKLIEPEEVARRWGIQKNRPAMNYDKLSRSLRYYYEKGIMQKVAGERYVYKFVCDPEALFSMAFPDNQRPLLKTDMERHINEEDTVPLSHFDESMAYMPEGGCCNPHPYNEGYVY
# Summary of the method: as §1
# [5] = biological target: T4, ERF (Homo sapiens, UniProt P50548 1-548)
# T4 sequence: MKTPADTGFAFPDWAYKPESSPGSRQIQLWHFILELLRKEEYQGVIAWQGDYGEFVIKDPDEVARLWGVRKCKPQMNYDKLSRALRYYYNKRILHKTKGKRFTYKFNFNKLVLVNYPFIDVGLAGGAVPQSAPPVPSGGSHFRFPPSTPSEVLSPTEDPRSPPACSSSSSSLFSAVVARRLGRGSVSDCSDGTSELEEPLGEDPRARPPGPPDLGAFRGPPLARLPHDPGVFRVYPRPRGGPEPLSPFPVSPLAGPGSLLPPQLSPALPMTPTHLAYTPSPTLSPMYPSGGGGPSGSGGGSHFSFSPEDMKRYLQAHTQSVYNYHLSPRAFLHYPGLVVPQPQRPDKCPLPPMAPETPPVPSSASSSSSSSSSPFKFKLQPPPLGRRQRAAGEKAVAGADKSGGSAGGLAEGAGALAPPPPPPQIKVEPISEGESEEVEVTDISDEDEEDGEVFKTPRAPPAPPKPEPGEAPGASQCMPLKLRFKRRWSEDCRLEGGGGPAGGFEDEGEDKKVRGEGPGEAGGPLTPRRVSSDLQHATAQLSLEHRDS
# Summary of the method: as §1
# [6] = biological target: T5, ETV3L (Homo sapiens, UniProt Q6ZN32 1-361)
# T5 sequence: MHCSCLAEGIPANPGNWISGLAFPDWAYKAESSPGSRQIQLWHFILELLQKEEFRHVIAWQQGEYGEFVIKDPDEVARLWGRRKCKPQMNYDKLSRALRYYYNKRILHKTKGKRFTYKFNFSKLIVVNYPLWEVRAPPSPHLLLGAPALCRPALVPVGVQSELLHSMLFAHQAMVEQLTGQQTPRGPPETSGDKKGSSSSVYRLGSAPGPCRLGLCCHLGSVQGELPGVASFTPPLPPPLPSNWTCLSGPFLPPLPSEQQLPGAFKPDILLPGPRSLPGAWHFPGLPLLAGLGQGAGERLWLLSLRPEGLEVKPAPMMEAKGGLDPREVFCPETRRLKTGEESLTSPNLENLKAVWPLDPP
# Summary of the method: as §1
# [7] = biological target: T6, ETS2 (Homo sapiens, UniProt P15036 1-469)
# T6 sequence: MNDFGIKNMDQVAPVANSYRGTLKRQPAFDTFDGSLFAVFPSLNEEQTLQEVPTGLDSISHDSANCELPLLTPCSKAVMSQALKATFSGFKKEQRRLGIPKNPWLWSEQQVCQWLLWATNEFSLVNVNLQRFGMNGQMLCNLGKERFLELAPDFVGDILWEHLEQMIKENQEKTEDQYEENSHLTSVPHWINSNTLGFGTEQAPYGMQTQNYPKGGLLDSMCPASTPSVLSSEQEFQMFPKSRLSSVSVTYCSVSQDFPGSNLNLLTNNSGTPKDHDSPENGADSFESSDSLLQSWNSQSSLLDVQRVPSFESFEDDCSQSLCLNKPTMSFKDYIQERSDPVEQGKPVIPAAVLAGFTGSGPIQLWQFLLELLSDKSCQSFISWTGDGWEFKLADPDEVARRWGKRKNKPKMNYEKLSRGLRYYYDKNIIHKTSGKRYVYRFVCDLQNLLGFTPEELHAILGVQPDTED
# Summary of the method: as §1
# [8] = biological target: T7, SPDEF (Homo sapiens, UniProt O95238 1-335)
# T7 sequence: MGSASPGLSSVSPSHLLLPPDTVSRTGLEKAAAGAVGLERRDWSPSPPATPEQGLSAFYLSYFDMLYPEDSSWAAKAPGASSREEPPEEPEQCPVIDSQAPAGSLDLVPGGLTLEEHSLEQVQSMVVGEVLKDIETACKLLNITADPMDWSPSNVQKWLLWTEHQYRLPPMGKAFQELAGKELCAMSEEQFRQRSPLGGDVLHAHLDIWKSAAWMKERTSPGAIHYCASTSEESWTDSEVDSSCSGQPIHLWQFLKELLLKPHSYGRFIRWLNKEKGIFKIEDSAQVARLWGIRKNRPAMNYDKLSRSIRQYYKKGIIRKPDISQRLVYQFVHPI
# Summary of the method: as §1
# [9] = biological target: T8, ETV7 (Homo sapiens, UniProt Q9Y603 1-341)
# T8 sequence: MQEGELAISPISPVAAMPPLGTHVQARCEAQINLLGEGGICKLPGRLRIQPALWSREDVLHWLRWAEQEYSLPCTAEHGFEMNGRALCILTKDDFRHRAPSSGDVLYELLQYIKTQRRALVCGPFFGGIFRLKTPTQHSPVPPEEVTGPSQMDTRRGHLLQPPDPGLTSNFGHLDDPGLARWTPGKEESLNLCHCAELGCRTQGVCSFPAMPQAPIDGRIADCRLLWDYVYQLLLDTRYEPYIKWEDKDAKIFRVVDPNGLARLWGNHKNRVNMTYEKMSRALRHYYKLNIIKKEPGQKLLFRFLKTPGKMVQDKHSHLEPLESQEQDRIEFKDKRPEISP
# Summary of the method: as §1
# [10] = biological target: T9, ETV3 (Homo sapiens, UniProt P41162-2 1-143)
# T9 sequence: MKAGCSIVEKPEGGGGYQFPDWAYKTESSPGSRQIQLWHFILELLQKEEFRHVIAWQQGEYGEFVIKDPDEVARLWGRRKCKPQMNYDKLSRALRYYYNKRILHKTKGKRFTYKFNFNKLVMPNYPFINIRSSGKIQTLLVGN
# Summary of the method: as §1
sequence,measurement,setting,value
CGATGC,binding signal,[1],"1.07 fold enrichment (6-mer frequency, TF over GST control)"
same,binding signal,[2],"1.15 fold enrichment (6-mer frequency, TF over GST control)"
same,binding signal,[3],"1.2 fold enrichment (6-mer frequency, TF over GST control)"
same,binding signal,[4],"1.03 fold enrichment (6-mer frequency, TF over GST control)"
same,binding signal,[5],"1.07 fold enrichment (6-mer frequency, TF over GST control)"
same,binding signal,[6],"1.18 fold enrichment (6-mer frequency, TF over GST control)"
same,binding signal,[7],"1.06 fold enrichment (6-mer frequency, TF over GST control)"
same,binding signal,[8],"1.07 fold enrichment (6-mer frequency, TF over GST control)"
same,binding signal,[9],"1.04 fold enrichment (6-mer frequency, TF over GST control)"
same,binding signal,[10],"1.17 fold enrichment (6-mer frequency, TF over GST control)"

# Reference: PMC7862700, “An all-to-all approach to the identification of sequence-specific readers for epigenetic DNA modifications on cytosine”
